# Laboratory results published in the supplement of paper PMC6555819.
# Assays:
# Assay in all cases: PBM binding z-score (relative to random genomic background probes); higher = stronger binding; sequences stand for … in GC…GCGATTGACAGCGTAGAATGAAGG
# [1] = system: PPARg:RXRa DBDmut IVT, anti-RXR (DBD mutation: RXRa K156A/R161A, NR concentration 270 nM, RXRa partner concentration 90 nM)
# Outline: (§1)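 The probes on custom Agilent 4×180K protein-binding microarrays were double-stranded, with 34-nt variable regions bearing direct-repeat seeds, single-nucleotide variants, half-site ablations and random human genomic background sequences. Incubation lasted 1 h with ligand-free nuclear receptor dimers in PBS pH 7.4, 2% milk, 0.02% Triton X-100, 1 mM DTT, 0.2 mg/mL BSA and 0.4 mg/ml salmon testes DNA. Antibodies against each partner (one per run) detected bound dimers, and fluorescence scans were regression-normalized. Binding z-scores take the random background probes as reference.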
# [2] = system: PPARg:RXRa IVT, anti-PPARg (NR concentration 270 nM, RXRa partner concentration 90 nM)
# Outline: as §1
# [3] = system: PPARg DBDmut:RXRa IVT, anti-PPARg (DBD mutation: PPARg1 K132A/R137A, NR concentration 270 nM, RXRa partner concentration 90 nM)
# Outline: as §1
# [4] = system: PPARg DBDmut IVT, anti-PPARg (DBD mutation: PPARg1 K132A/R137A, NR concentration 270 nM)
# Outline: as §1
# [5] = system: PPARg homodimer (NR concentration 180 nM)
# Outline: as §1
# [6] = system: PXR:RXRa (NR concentration 270 nM, RXRa partner concentration 90 nM)
# Outline: as §1
# [7] = system: PXR homodimer (NR concentration 270 nM)
# Outline: as §1
# [8] = system: RARa:RXR (NR concentration 270 nM, RXRa partner concentration 90 nM)
# Outline: as §1
# [9] = system: RARa homodimer (NR concentration 270 nM)
# Outline: as §1
# [10] = system: RARb:RXRa (NR concentration 270 nM, RXRa partner concentration 90 nM)
# Outline: as §1
Sequence,PBM binding z-score [1],PBM binding z-score [2],PBM binding z-score [3],PBM binding z-score [4],PBM binding z-score [5],PBM binding z-score [6],PBM binding z-score [7],PBM binding z-score [8],PBM binding z-score [9],PBM binding z-score [10]
GCTGCTAGGTTAACTGATGGTCAGCTAAAGCTCG,2.43,1.36,-1.35,-0.847,-0.127,0.00634,-0.91,0.512,-1.49,1.54
GCTAGTTGGTCAGTAAATGGTCACACACCGGTCG,0.302,0.493,0.157,0.192,0.621,-0.0876,-0.353,0.368,0.255,1.2
CTCGAAAGGGCGTGCTCAGGTGAGTATACCAAAC,-0.316,0.335,-0.537,-0.0248,-0.194,-0.0546,0.0968,0.278,-0.187,1.37
GCTGCTAGGTCAACTGATGGTGAGCTAAAGCTCG,5.09,4.15,-0.747,-0.586,1.16,1.22,-0.899,2.11,-0.283,4.28
CCTACTGGGGCAAAGGTCATTGATTCCAATGCTC,6.11,7.2,0.312,-0.624,2.42,5.6,0.979,6.37,0.341,4.66
CCTGCTCGGTCAATGGTCAGCTAAAGCAGCTCGC,0.753,0.0131,-1.19,-1.21,-0.242,-0.189,-0.933,0.252,-0.686,2.28
CCTACTGGGCCATTAAGAGGTCATTGATCATATG,4.25,4.13,0.259,0.0479,2.02,4.48,1.79,4.14,0.836,2.94
ATCTGTAGGTTATCGGGTCATTCAGTTTGCGCAT,4.65,5.29,1.81,1.76,2.43,3.86,7.32,3.93,1.11,2.71
CCTAGTTGGTCAAGGTCTCACACGCTATAGGTAC,1.7,1.75,-0.0151,0.765,1.47,0.365,0.749,0.511,1.56,1.48
TAGCCTAGGTCATGGGCCTGTATACCACGCGAAC,1.69,3.19,0.382,-0.135,1.45,1.82,-0.611,3.17,0.359,3.97
CAAACTAGGTCACGAAAGGTCAAATTCGAATGAC,8.4,9.14,3.89,2.38,4.71,7.07,2.34,7.31,2.58,6
AGATTGAGGTTACCAAAGATCAGGGAAACGCTTG,3.1,2.54,0.865,-0.0178,0.218,1.5,-0.393,2,0.127,2.24
GCTATTAGGTGAAAGGGCAACCGAATGATTCTCG,6.66,6.05,0.769,0.0827,1.6,1.48,0.0465,2.47,0.772,2.48
GTACCAAGGTGAATAGGTCGTTGATGAGTAGGCG,1.99,2.78,0.41,0.294,1.84,0.719,-0.224,1.72,0.00144,1.94
ATCGAAAAGTCGAAGGTGAGTATACCCACCCGAA,-0.679,0.2,0.0254,0.527,0.0253,-0.258,-0.0858,0.357,0.291,0.417
CAAACTAGGTCACAGGGGTCAAAGTCCGTGCGTA,8.38,9.12,4.98,3.18,3.99,6.9,8.47,8.18,1.96,5.46
CCTAGTTGGTCAGGAGGTCACAAACCGGATATGA,1.35,3.19,0.681,-0.00546,3.21,3.77,1.38,4.45,2.04,3.37
GCTCGGAGGACAAGGTCAGGGCTTTGTCCGTAGA,-0.354,1.3,-0.608,-0.233,0.661,2.03,-0.681,2.71,-0.898,3.83
ATCTCTAGGTAACAAGGTCAGTGAAAGAGAGGAC,4.43,4.75,1.63,1.14,2.4,1.98,1.12,2.3,1.5,3.07
CCAGACAGGTGAAAGGTAACTCCGTCTGGTACGC,1.67,2.94,-0.44,-0.311,1.15,0.836,-0.734,1.5,0.043,1.23
CTTACTGGGCCAAAGGTCATTGATTCCAATGCTC,7.41,8.39,2.55,2.05,5.08,5.66,2.72,7.06,1.85,4.62
AGTCAAAGTTCAGGACGAGGTACCGTAAAGCACG,-0.264,0.999,-0.0468,-0.427,0.643,2.17,0.824,2.02,0.582,4.34
CCTAGTTGGTCAGGGGGTCACACACCGGATATGA,1.2,4.57,2.8,4.19,3.05,5.01,1.49,5.48,1.61,3.74
CCTCCAAGGTCATAGGAGGTCAGTGAAGACAGAT,2.72,4.01,1.58,0.448,4.5,6.72,4.74,5.96,2.34,5.09

Sequence,PBM binding z-score [1],PBM binding z-score [2],PBM binding z-score [3],PBM binding z-score [4],PBM binding z-score [5],PBM binding z-score [6],PBM binding z-score [7],PBM binding z-score [8],PBM binding z-score [9],PBM binding z-score [10]
AGTCGGAGGACAAAGGTCAGAGCTACGCCAGTGA,0.569,3.68,0.374,-0.0334,3.93,3.98,0.166,5.06,1.59,4.31
CCTTACGGGTCGCTGACAGGTTATAGCATTTGGA,0.346,0.0988,-0.356,-0.76,0.641,1,-0.0348,1.68,-0.0216,1.18
CCTACTGGGCCAAGGTCATTGAGCAGTCAAAGCA,3.78,4.64,0.0966,0.249,1.29,3.5,1.2,3.64,-0.199,3.21
CGAACTAGGTCAGAGCAGGACAGTGAAGGATGAT,7.51,7.58,2.72,2.03,0.79,1.15,-0.0767,1.54,-0.158,2.94
ATCGAAAGGTCGACGAGGAGAGTATACACCGTTT,0.291,1.39,1.26,0.739,1.33,2.4,0.432,3.03,0.544,3.66
AGTCAAAGTTCATCTAGGTAACGAAAGATATGCT,0.744,4.11,1.97,1.3,3.18,5.26,6.53,4.34,2.16,5.15
ACTAGAAGGCCAAGGGTCACTCAAGATTAGTCCG,0.756,3.55,0.734,-0.0604,5,3.73,0.235,5.15,1.18,3.92
AATTCAGGGTCACTAGGCCAGAGTAGGTACGAAT,4.91,6.4,5.15,2.77,4.18,4.19,0.429,5.62,1.32,4.89
TCTAGTTGGTCAAAGGTCAAACACTCGAAATGCG,3.57,6.13,0.582,1.1,5.11,6.28,2.64,7.64,2.96,5.23
ACTCGGAGGACAAAGGTCAGAACTACGCCAGTGA,0.613,3.35,0.492,-0.388,4.36,3.9,0.428,4.98,2.66,4.04
CCTAGTTGGTCAAGGTCACGCACGCTATAGGTAC,2.54,3.78,0.403,0.558,3.73,4.64,2.27,4.99,2.21,4.31
ACTCGGAGGACAAATGTCAGAGCTACGCCAGTGA,0.158,0.0513,0.143,-1.07,-0.0876,-0.536,-0.343,-0.444,-0.635,1.44
GCATATAGGTAATTCAAGGTGAAAGTCCGATTGT,3.96,3.53,0.595,0.845,0.811,0.919,0.171,2.33,0.378,0.678
CGTCCAAGGGCAATGCTAGGTCAGTGAAAGCATT,0.816,0.945,-1.98,-1.04,1.08,1.04,-0.135,1.55,-0.607,3.1
TGAATGAAGTTAAAGATCAGGGAACGTGGCGTCG,-0.838,-0.0985,0.102,0.236,-0.094,-0.563,-0.811,-0.169,-0.374,-0.227
CAAACTAGGTCAAAGGTCAAGGTCGAGCCAACCA,9.03,9.29,6.79,5.8,7.67,7.26,1.52,8.89,3.88,5.76
CCTGCTAGGTCATGGTCAGGTAATCTACAGTATG,4.45,3.79,0.801,0.0323,1.72,1.78,-0.0214,2.55,0.209,4.04
AAAATGAGGTTAAGATCAGGGAAACAGAATACAT,3.27,3.78,1.96,0.972,1.85,1.26,0.646,2.48,0.889,2.04
CCTACTGGGCCACGAAAGGGCATTGATTCAGTGA,5.38,5.14,0.311,0.299,-0.0604,0.616,-0.539,0.471,-0.24,1.69
ACTCGGAGGACAAACGTCAGAGCTACGCCAGTGA,-0.0796,-0.507,-0.617,-0.00127,-0.209,-0.77,-0.0928,-0.299,-0.122,0.951
TTAACAAGGTGAAAGGTCGTTGATGCACGCCTTG,4.84,5.57,0.666,0.131,2.13,3.92,0.791,5.73,-0.215,3.09
CTAACTAGGTCACGAAAGGTCAAAGTCGAATGAC,8.88,9.03,2.32,2.06,5.96,6.97,3.14,7.47,2.75,5.6
ATATGTAGGTTACGTCCGGGTCATTCAGGCTATG,7.35,7.47,4.19,3.42,3.1,3.87,2.03,4.08,0.587,2.47
CCTACTGGGCCAATAAGGTCATTGATGCCGATAA,3.88,4.4,-0.359,-0.0114,1.04,3.77,3.17,3.56,0.431,3.17
